Results reported in PubChem BioAssay AID504832 (National Center for Advancing Translational Sciences (NCATS), 2011).
Among all 310,000 compounds or so, about 18,000 (5.8%) were called active. A call without a number means that no potency is given here. About 22% were inconclusive and are not listed. Calls follow the shape of the dose curve; as a rule, active = well fitted inhibition curve with a large enough effect; inconclusive = small, poorly fitted or top-dose-only effect, or another doubt; inactive = no such curve, though single readings can be large or run the other way. The sample as a whole holds a higher share of actives than the screen did.

Test: Primary qHTS for delayed death inhibitors of the malarial parasite plastid, 48 hour incubation
Details: P. falciparum luciferase growth in erythrocytes; series mostly up to 28.7 µM
Text: The goal of this screen is to discover new antimalarial compounds that act by inhibiting the development of the apicoplast in the malarial parasite Plasmodium falciparum. The biochemical processes that make this organelle essential for erythrocytic stage parasites are not well understood. However, antibiotics such as azithromycin and tetracycline, which target the apicoplast translational machinery, have a potent antimalarial effect.
We have developed a cell-based assay that measures parasite growth based on the expression of an integrated copy of a firefly luciferase reporter. To detect small molecules that cause this "delayed death" phenotype, erythrocytes infected with the luciferase-expressing parasites were incubated with compounds for either one or two generations, corresponding to 48 and 96 hours, respectively. Compounds that inhibit parasite growth in the second generation, but not the first, should be enriched in antimalarials that target the apicoplast. Growth inhibition is detected by a decrease in luciferase activity.
Assay Provider: David Fidock and Eric Ekland, Columbia University
Keywords: NIH Roadmap, MLPCN, MLI, MLSMR, qHTS, NCGC, qHTS, malaria, luciferase, viability
Four microliters of culture medium (RPMI 1640 with 0.5% w/v Albumax (GIBCO), 24 mM sodium bicarbonate and 10 ug/mL gentamycin) were dispensed by a Multi-drop Combi into white solid 1536-well plates (Grenier) and 23 nL compound was added by a pin tool. Four microliters of infected erythrocytes (2% hematocrit, 0.1% parasitemia final concentration) in culture medium were dispensed and the plates incubated for 48 hours at 37 C in 5% CO2. Two microliters of luciferase detection reagent was added and luminescence was detected by a ViewLux (PerkinElmer) reader.
Potency is read from the fitted curve at half-maximal effect.

Q: With `NC(=O)CSc1nnc(NC(=O)c2ccc(Br)o2)s1` as the molecule, how does the Potency read?
A: inactive

Q: With `Cc1ccc(S(=O)(=O)N2CCCCC2)cc1NC(=O)c1cccnc1` as the molecule, how does the Potency read?
A: inactive

Q: Which Potency does the source give for `CCc1ccccc1OCC(=O)Nc1ccc2c(c1)OCCO2` here?
A: inactive

Q: Which Potency does the source give for `Cc1ccc(-c2cc(C(=O)Nc3nn[nH]n3)c3ccccc3n2)c(C)c1` here?
A: inactive

Q: For `O=C(Nc1ccc(S(=O)(=O)N2CCCCC2)cc1)C1CC(=O)N(c2ccc(F)cc2)C1` (stereo unspecified), which Potency is on record?
A: 5.22 µM (active)

Q: For `CCOc1ccc(S(=O)(=O)NCCC(=O)N2CCCCCCC2)cc1`, which Potency is on record?
A: inactive

Q: For `CCOC(=O)C1(Cc2cccc(OC)c2)CCCN(C(=O)CCSC)C1` (stereo unspecified), which Potency is on record?
A: inactive

Q: Which Potency does the source give for `CCCNC(=O)c1ccc(N2CCC3(CC2)CC(c2cccc(Br)c2)=NO3)c(NC(=O)c2ccco2)c1` here?
A: 0.738 µM (active)

Q: Which Potency does the source give for `COc1ccc(OC)c(NC(=O)c2cccc(S(=O)(=O)N3CCN(C(C)=O)CC3)c2)c1` here?
A: inactive

Q: For `O=C(c1cc2sccc2n1Cc1ccc(F)cc1)N1CCc2ccccc21`, which Potency is on record?
A: 14.7 µM (active)

Q: For `COCc1c(C(=O)N/N=C\c2cccnc2)nnn1-c1nonc1N`, which Potency is on record?
A: inactive

Q: For `CCn1c(-c2ccncc2)n[nH]c1=S`, which Potency is on record?
A: inactive

Q: For `COc1ccccc1OCCNC(=O)CCNC(=O)c1ccccc1Cl`, which Potency is on record?
A: inactive

Q: With `COc1ccc(C(=O)NC(=S)Nc2ccc(N3CCCC3)cc2)cc1OC` as the molecule, how does the Potency read?
A: inactive

Q: For `COc1ccc(-c2c3c(=O)n(C)c(=O)n(C)c3cn2-c2cccc(OC)c2)cc1`, which Potency is on record?
A: 11.7 µM (active)

Q: For `COc1cccc(/C(C)=N/Nc2ncc(Cl)cc2Cl)c1`, which Potency is on record?
A: inactive

Q: For `C=C(C)COc1ccc(-c2nc(N)ncc2-c2ccccc2OC)c(O)c1`, which Potency is on record?
A: inactive

Q: Which Potency does the source give for `Cc1[nH]c2ccc(C(=O)N3CCN(C)CC3)cc2c1C` here?
A: inactive

Q: With `CN(C)CCCN(C(=O)c1ccc(S(=O)(=O)N2CCCc3ccccc32)cc1)c1nc2ccc(F)cc2s1` as the molecule, how does the Potency read?
A: 13.1 µM (active)

Q: For `O=C(CN1C(=O)c2ccccc2S1(=O)=O)NC1CCCCC1`, which Potency is on record?
A: inactive

Q: With `CC1CCC(NC(=O)CN(C)S(=O)(=O)c2ccc3c(c2)c(=O)n(C)c(=O)n3C)CC1` (stereo unspecified) as the molecule, how does the Potency read?
A: inactive

Q: Which Potency does the source give for `CC(C)CN(C(=O)CSc1ncnc2sccc12)C1CCS(=O)(=O)C1` (stereo unspecified) here?
A: inactive

Q: Which Potency does the source give for `COCCn1c(SCc2nc3cc(OC)c(OC)cc3c(=O)[nH]2)nnc1-c1ccncc1` here?
A: inactive

Q: With `O=C(Nc1ccccc1C(=O)NCCCn1ccnc1)c1ccc(Cl)cc1Cl` as the molecule, how does the Potency read?
A: 9.28 µM (active)

Q: Which Potency does the source give for `COc1ccc(NC(=O)NCc2ccc3c(c2)OCO3)c(OC)c1` here?
A: inactive

Q: With `COc1cccc(-n2c(N)cc(=O)nc2SCC(=O)Nc2cc(C)on2)c1` as the molecule, how does the Potency read?
A: inactive

Q: With `Cc1ccc(S(=O)(=O)N2CCC(N3CCCCCC3)CC2)cc1` as the molecule, how does the Potency read?
A: inactive

Q: For `CCc1ccccc1NC(=O)c1ccc2snnc2c1`, which Potency is on record?
A: inactive

Q: Which Potency does the source give for `COc1c(C)cccc1C(=O)Nc1cc(Cl)ccc1N1CCOCC1` here?
A: inactive

Q: With `CCOC(=O)c1sc(NC(=O)C2CSC3(C)CCC(=O)N23)nc1C` (stereo unspecified) as the molecule, how does the Potency read?
A: inactive

Q: For `Cc1ccc(C(=O)OCC(=O)N2CC(C)CC(C)C2)cc1S(=O)(=O)N1CCCCC1` (stereo unspecified), which Potency is on record?
A: inactive

Q: Which Potency does the source give for `CSc1nnc2ccc(-c3ccc(C)cc3)nn12` here?
A: inactive

Q: Which Potency does the source give for `O=C(NCCc1ccco1)C(=O)NCCC1CCCCN1S(=O)(=O)c1ccccc1` (stereo unspecified) here?
A: inactive

Q: With `COc1ccc(-c2nn(-c3ccccc3)cc2CN2CCCO2)c(F)c1` as the molecule, how does the Potency read?
A: inactive

Q: Which Potency does the source give for `CCOC(=O)c1cccc(NS(=O)(=O)c2c(C(=O)N3CCCCCC3)c(C)n(C)c2C)c1` here?
A: inactive

Q: For `CCOc1ccc(CN(C)C(=O)c2ccc(=O)[nH]c2)cc1`, which Potency is on record?
A: inactive

Q: For `Cn1nnnc1SCC(=O)N1CCN(C(c2ccccc2)c2ccccc2)CC1`, which Potency is on record?
A: 9.28 µM (active)

Q: Which Potency does the source give for `Cc1onc(-c2ccccc2)c1C(=O)N1CCN(S(=O)(=O)c2ccccc2C(F)(F)F)CC1` here?
A: inactive

Q: Which Potency does the source give for `CCN(CC)c1ccc2c(Nc3ccccc3)c(C=O)c(=O)oc2c1` here?
A: inactive

Q: Which Potency does the source give for `Cc1ccc(NC(=O)CCCNC(=O)c2ccc(Cl)cc2)cc1S(=O)(=O)N1CCCCC1` here?
A: inactive

Q: Which Potency does the source give for `O=C(O)C1CSC(c2cccnc2)N1` (stereo unspecified) here?
A: inactive

Q: With `CSCC[C@H](NC(=O)N1CCn2c1nc1ccccc12)C(=O)NC1CCCCC1` as the molecule, how does the Potency read?
A: inactive

Q: For `Cc1cc(-c2csc(N)n2)c(C)n1-c1ccccc1`, which Potency is on record?
A: 14.7 µM (active)

Q: With `CN(c1ccccc1)S(=O)(=O)c1cccc(NC(=O)Cc2ccc(Cl)cc2)c1` as the molecule, how does the Potency read?
A: 11.7 µM (active)

Q: For `CC(=O)c1ccc(S(=O)(=O)NCc2nnnn2-c2ccccc2)cc1`, which Potency is on record?
A: inactive

Q: Which Potency does the source give for `COc1ccc(NC(=O)c2cccc(Cl)c2)c[n+]1[O-]` here?
A: inactive

Q: With `CN(c1ccc(O)cc1)c1nc(-c2cccnc2)cs1` as the molecule, how does the Potency read?
A: inactive

Q: With `CN(C)CCCN1C(=O)CSC1c1ccc([N+](=O)[O-])cc1` (stereo unspecified) as the molecule, how does the Potency read?
A: inactive

Q: For `CC(C)C[C@H](NC(=O)C1CC(=O)N(c2ccc3c(c2)OCCO3)C1)C(=O)NC1CCCC1` (stereo partly specified), which Potency is on record?
A: inactive

Q: With `COc1cc([N+](=O)[O-])cc([N+](=O)[O-])c1NC(=O)N1CCOCC1` as the molecule, how does the Potency read?
A: inactive

Q: With `O=C(CNc1ccccc1N1CCCC1=O)Nc1cc(Cl)ccc1-n1cncn1` as the molecule, how does the Potency read?
A: inactive

Q: For `COc1ccc(C(=O)Nc2ccccc2C(=O)NCc2ccco2)cc1`, which Potency is on record?
A: inactive

Q: For `COc1ccc(/C(C)=N\NC(=O)c2ccc(-c3ccccc3)cc2)c(F)c1`, which Potency is on record?
A: inactive

Q: For `CCC(CC)C(=O)Nc1c2c(nn1-c1ccc(C)cc1)CS(=O)(=O)C2`, which Potency is on record?
A: inactive

Q: With `Cc1ccnc(N2CCN(C(=O)CSc3nc4ccccc4nc3N3CCCCC3)CC2)c1` as the molecule, how does the Potency read?
A: 13.1 µM (active)

Q: For `CCOc1cc(C2C(C(=O)c3ccco3)=C(O)C(=O)N2Cc2ccccc2)ccc1O` (stereo unspecified), which Potency is on record?
A: inactive

Q: With `CC[N+](C)(CC)CCC[n+]1c(-c2ccccc2)c2cc(N)ccc2c2ccc(N)cc21` as the molecule, how does the Potency read?
A: 1.85 µM (active)

Q: With `CC1CCN(C(=O)COC(=O)c2cc(=O)[nH]c3ccccc23)CC1` as the molecule, how does the Potency read?
A: inactive

Q: Which Potency does the source give for `Cc1ccnc(NC(=O)CCNS(=O)(=O)c2ccc(C)c(C)c2)c1` here?
A: inactive

Q: Which Potency does the source give for `COc1ccccc1C(=O)NC(=S)NC12CC3CC(CC(C3)C1)C2` here?
A: inactive

Q: Which Potency does the source give for `O=S1(=O)N=C(N(CCO)/N=C/c2ccccc2F)c2ccccc21` here?
A: inactive
